For 40 compounds, outcome results are on record in PubChem BioAssay.

Structures are written as SMILES. For some assays here: Results with a measured potency or affinity are listed apart. The source made the active and inactive calls. Unless noted, no cut-off is given here; in the data, nearly all actives have IC50 up to about 0.91 µM.

For one assay, the target named is Protein kinase 7 (PK7), Plasmodium falciparum 3D7 (PF3D7_0213400) (UniProt Q7YTF7). Kind of assay: inhibition of Plasmodium PK7 catalytic activity – biochemical, TCAMS antimalarial set, Kinase-Glo luminescence (AID 1159587; call rule not given here). The settings on record: recombinant PfPK7, Kinase-Glo ATP depletion luminescence. On the technique in general: Kinase-Glo measures the ATP left after a reaction by luminescence.
Sequence of Protein kinase 7 (PK7), Plasmodium falciparum 3D7 (PF3D7_0213400) (Q7YTF7 1-343): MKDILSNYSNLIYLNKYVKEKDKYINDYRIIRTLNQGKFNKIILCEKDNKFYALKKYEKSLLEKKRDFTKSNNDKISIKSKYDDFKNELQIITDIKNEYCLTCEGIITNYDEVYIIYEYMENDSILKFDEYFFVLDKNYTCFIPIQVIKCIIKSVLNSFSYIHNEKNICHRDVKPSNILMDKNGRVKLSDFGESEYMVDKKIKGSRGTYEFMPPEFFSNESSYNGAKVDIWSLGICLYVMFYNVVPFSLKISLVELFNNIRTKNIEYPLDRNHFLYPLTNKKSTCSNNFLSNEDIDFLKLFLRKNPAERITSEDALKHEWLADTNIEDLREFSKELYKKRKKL
With `CN(C)CCc1coc2ccc(C(=O)Nc3ccc(-c4ccc(O)cc4)cc3)cc12`, the result was inactive.
`CCOc1cc2c(cc1OCC)C(c1ccc(O)c(Cl)c1)NCC2` (stereo not given): the result was inactive.
The same measure, in the same setting: with `CN1CCN(CCCN(Cc2ccc(-c3cccc(CNC4CCCC4)c3)cc2)C(=O)/C=C/c2ccccc2)CC1` the entry was “inactive”; with `Cc1cc(Nc2ccc(Cl)cc2)n2nc(C(F)(F)F)nc2n1`, “inactive”.
Still for that read-out and setting: the value for `CCNc1cc(C(=O)N[C@@H](Cc2ccccc2)[C@H](O)CNCC(C)C)cc(N2CCCC2=O)c1` was “inactive”.
Still for that read-out and setting: with `COc1ccc(C(=O)N[C@@H](CC(C)C)C(=O)N[C@H](/C=N/NC(=O)c2ccccc2)CCc2ccccc2)cc1OCCN1CCOCC1` the entry was “inactive”.
Take `Cc1cc(N[C@@H](Cc2ccccc2)C(=O)NCCCOC(C)C)nc(NCC2CCCCC2)n1`: the result was inactive.
On the same count and under the same terms, the value for `Cc1nnsc1C(=O)Nc1cccc(-c2ccc(-c3nc4ccc(C(F)(F)F)cc4[nH]3)cc2)c1` was “inactive”; that for `CC1(C)N=C(N)N=C(N)N1OCCc1cccc2ccccc12` was “inactive”.
Still for that read-out and setting: the value for `Cc1ccc(Cn2ncc(N3CCNCC3)c(Cl)c2=O)cc1NC(=O)Nc1ccc(-c2ccccc2)cc1` was “inactive”; that for `Cc1cc(-c2ccc3c(c2)CCN(CCC2CCC(NC(=O)/C=C/c4ccc(F)cc4)CC2)CC3)on1` (stereo not given) was “inactive”; that for `COc1cc(OCCCN(C)Cc2ccc(OC)c(OC)c2)ccc1NC(=O)c1cccc2c(=O)c3cccc(F)c3[nH]c12` was “inactive”.
On the same count and under the same terms, the value for `O=C(Nc1cccc(CN2CCN(C(=O)c3ccccc3)CC2)c1)c1ccco1` was “inactive”; that for `COc1ccc2c(NN=Cc3ccccc3[N+](=O)[O-])cc(C)nc2c1` was “inactive”.
Regarding `Cc1nc(-c2ccc(C#N)cc2)sc1C(=O)NCCCCN1CCC(c2ccc3c(c2OCCO)CCCC3)CC1`, the outcome was inactive.
The same measure, in the same setting: the value for `Cc1nc2nc(N)nc(N)c2c(C)c1Cc1ccccc1Br` was “inactive”; that for `COC(=O)c1cccc(CNCc2cccc(-c3cccc(-c4nc5ccc(C(F)(F)F)cc5[nH]4)c3)c2)c1` was “inactive”; that for `CC(C)(C)CCN1CCC(CNC(=O)c2cc(-c3cccc(Cl)c3)cs2)C1` (stereo not given) was “inactive”.
The same measure, in the same setting: with `CC(C)(C)c1ccc(S(=O)(=O)Nc2ccccc2N2CCOCC2)cc1` the entry was “inactive”; with `CC(Cc1ccc(NC(=O)c2ccc(NCCc3ccccc3)cc2)cc1)NCCc1cccc(Cl)c1` (stereo not given), “inactive”.
The same measure, in the same setting: with `O=C(Nc1ccccc1Oc1ccccc1)NC1CCN(c2ccnc3cc(Cl)ccc23)C1` (stereo not given) the entry was “inactive”.
On to `C#C[C@H]1O[C@@H](n2cnc3c(Nc4cc(Br)cc(C(F)(F)F)c4)ncnc32)[C@H](O)[C@@H]1O`, for which the result was inactive.
Same read-out and setting: with `Oc1ccc(CCNc2nc(NCc3ccccc3-c3ccc(C(F)(F)F)cc3)nc(N3CCNCC3)n2)cc1` the entry was “inactive”; with `CCN(CCO)Cc1ccc(-c2ccc(NS(=O)(=O)c3cccc4cccnc34)cc2)cc1`, “inactive”; with `O=C(Nc1cccc(OC2CCN(Cc3ccccc3)CC2)c1)c1ccc([N+](=O)[O-])cc1`, “inactive”.
`O=C(Nc1ccc(-c2csc(-c3nc4ccccc4[nH]3)c2)cc1)Nc1ccsc1`: the outcome was inactive.
On the same count and under the same terms, the value for `CN(C)CCOC(=O)C1(O)CCC2CC1C2(C)C` (stereo not given) was “inactive”.
The same measure, in the same setting: the value for `CCN(CC)CCNc1ccnc2[nH]c3ccc(I)cc3c12` was “inactive”; that for `C(=NNc1cc(-c2ccccc2)nc2ccccc12)c1cccnc1` was “inactive”; that for `COc1ccc2nc(-c3cc(-c4ccc(NC(=O)CN5CCOCC5)cc4)cnc3N)[nH]c2c1` was “inactive”.
On to `Cc1cccc(C(=O)N2CCN(Cc3cccc(NC(=O)c4cccs4)c3)CC2)c1`, for which the result was inactive.
Still for that read-out and setting: with `Cn1ncc2c3c(CCN4CCC(NCc5cc6c(cn5)OCC6)CC4)c(Cl)cnc3ccc21` the entry was “inactive”; with `COc1ccc(CNc2ncc(-c3ccsc3)c(-c3nccs3)n2)cc1OC`, “inactive”.
Still for that read-out and setting: with `CCCC(=O)Nc1ccc(OCCN(Cc2ccccc2OC(F)(F)F)c2ccc(C(F)(F)F)c(C#N)c2)cc1` the entry was “inactive”; with `CC(=O)Nc1cccc(C(=O)Nc2cccc(-c3ccc(-c4nc5c(C)cccc5[nH]4)cc3)c2)c1`, “inactive”.
On the same count and under the same terms, the value for `Cc1cc(OCCCN2CCC(NS(=O)(=O)c3cc(Br)c(Cl)s3)CC2)c2ccccc2n1` was “inactive”.
With `Cc1ccccc1OCC(=O)Nc1ccc(-c2nc3cc4ccccc4cc3[nH]2)cc1`, the result was inactive.
Still for that read-out and setting: with `CCc1c(C)nc(-n2nc(C)cc2NC(=O)C(CC)c2ccccc2)[nH]c1=O` (stereo not given) the entry was “inactive”.
With `CC(C)Cn1c2ccccc2c2nc3nc(N)nc(N)c3nc21`, the outcome was inactive.
Still for that read-out and setting: the value for `O=C(NC1CCN(Cc2ccc(Cl)cc2)CC1)c1cn(-c2ccccc2)nc1-c1cccnc1` was “inactive”.

The target in a further assay is Calcium-dependent protein kinase 4 (Plasmodium falciparum (isolate 3D7)) (UniProt Q8IBS5). Kind of assay: PfCDPK4 kinase inhibitors, biochemical, TCAMS library (AID 1159588). The settings on record: recombinant PfCDPK4, Kinase-Glo ATP depletion luminescence.
Sequence of Calcium-dependent protein kinase 4 (Plasmodium falciparum (isolate 3D7)) (Q8IBS5 whole entry, looked up): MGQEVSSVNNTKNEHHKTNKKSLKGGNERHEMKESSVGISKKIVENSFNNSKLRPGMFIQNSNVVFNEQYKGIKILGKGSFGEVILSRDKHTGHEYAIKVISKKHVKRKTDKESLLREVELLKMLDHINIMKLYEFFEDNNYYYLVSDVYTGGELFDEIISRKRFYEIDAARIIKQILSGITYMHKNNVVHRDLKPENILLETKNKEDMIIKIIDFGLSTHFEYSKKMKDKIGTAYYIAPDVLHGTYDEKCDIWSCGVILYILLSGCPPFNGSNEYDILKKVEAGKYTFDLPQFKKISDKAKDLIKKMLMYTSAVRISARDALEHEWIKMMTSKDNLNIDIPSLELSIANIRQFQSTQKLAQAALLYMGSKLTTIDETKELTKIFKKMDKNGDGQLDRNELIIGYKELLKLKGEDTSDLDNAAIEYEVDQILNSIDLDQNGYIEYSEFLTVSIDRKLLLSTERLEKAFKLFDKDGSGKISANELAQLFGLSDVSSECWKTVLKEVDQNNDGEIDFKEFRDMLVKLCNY
In the case of `CN(C)CCc1coc2ccc(C(=O)Nc3ccc(-c4ccc(O)cc4)cc3)cc12`, the outcome was inactive.
Same read-out and setting: the value for `CCOc1cc2c(cc1OCC)C(c1ccc(O)c(Cl)c1)NCC2` (stereo not given) was “inactive”; that for `CN1CCN(CCCN(Cc2ccc(-c3cccc(CNC4CCCC4)c3)cc2)C(=O)/C=C/c2ccccc2)CC1` was “inactive”.
On the same count and under the same terms, with `Cc1cc(Nc2ccc(Cl)cc2)n2nc(C(F)(F)F)nc2n1` the entry was “inactive”.
The same measure, in the same setting: the value for `CCNc1cc(C(=O)N[C@@H](Cc2ccccc2)[C@H](O)CNCC(C)C)cc(N2CCCC2=O)c1` was “inactive”; that for `COc1ccc(C(=O)N[C@@H](CC(C)C)C(=O)N[C@H](/C=N/NC(=O)c2ccccc2)CCc2ccccc2)cc1OCCN1CCOCC1` was “inactive”.
With `Cc1cc(N[C@@H](Cc2ccccc2)C(=O)NCCCOC(C)C)nc(NCC2CCCCC2)n1`, the result was inactive.
With `Cc1nnsc1C(=O)Nc1cccc(-c2ccc(-c3nc4ccc(C(F)(F)F)cc4[nH]3)cc2)c1`, the outcome was inactive.
The same measure, in the same setting: the value for `CC1(C)N=C(N)N=C(N)N1OCCc1cccc2ccccc12` was “inactive”.
Same read-out and setting: with `Cc1ccc(Cn2ncc(N3CCNCC3)c(Cl)c2=O)cc1NC(=O)Nc1ccc(-c2ccccc2)cc1` the entry was “inactive”.
On the same count and under the same terms, with `Cc1cc(-c2ccc3c(c2)CCN(CCC2CCC(NC(=O)/C=C/c4ccc(F)cc4)CC2)CC3)on1` (stereo not given) the entry was “inactive”; with `COc1cc(OCCCN(C)Cc2ccc(OC)c(OC)c2)ccc1NC(=O)c1cccc2c(=O)c3cccc(F)c3[nH]c12`, “inactive”.
As to `O=C(Nc1cccc(CN2CCN(C(=O)c3ccccc3)CC2)c1)c1ccco1`, the outcome was inactive.
As for `COc1ccc2c(NN=Cc3ccccc3[N+](=O)[O-])cc(C)nc2c1`, the result was inactive.
With `Cc1nc(-c2ccc(C#N)cc2)sc1C(=O)NCCCCN1CCC(c2ccc3c(c2OCCO)CCCC3)CC1`, the result was inactive.
The same measure, in the same setting: with `Cc1nc2nc(N)nc(N)c2c(C)c1Cc1ccccc1Br` the entry was “inactive”; with `COC(=O)c1cccc(CNCc2cccc(-c3cccc(-c4nc5ccc(C(F)(F)F)cc5[nH]4)c3)c2)c1`, “inactive”.
On the same count and under the same terms, with `CC(C)(C)CCN1CCC(CNC(=O)c2cc(-c3cccc(Cl)c3)cs2)C1` (stereo not given) the entry was “inactive”.
In the case of `CC(C)(C)c1ccc(S(=O)(=O)Nc2ccccc2N2CCOCC2)cc1`, the result was inactive.
Still for that read-out and setting: the value for `CC(Cc1ccc(NC(=O)c2ccc(NCCc3ccccc3)cc2)cc1)NCCc1cccc(Cl)c1` (stereo not given) was “inactive”; that for `O=C(Nc1ccccc1Oc1ccccc1)NC1CCN(c2ccnc3cc(Cl)ccc23)C1` (stereo not given) was “inactive”.
Still for that read-out and setting: with `C#C[C@H]1O[C@@H](n2cnc3c(Nc4cc(Br)cc(C(F)(F)F)c4)ncnc32)[C@H](O)[C@@H]1O` the entry was “inactive”; with `Oc1ccc(CCNc2nc(NCc3ccccc3-c3ccc(C(F)(F)F)cc3)nc(N3CCNCC3)n2)cc1`, “inactive”.
Still for that read-out and setting: with `CCN(CCO)Cc1ccc(-c2ccc(NS(=O)(=O)c3cccc4cccnc34)cc2)cc1` the entry was “inactive”; with `O=C(Nc1cccc(OC2CCN(Cc3ccccc3)CC2)c1)c1ccc([N+](=O)[O-])cc1`, “inactive”.
Turning to `O=C(Nc1ccc(-c2csc(-c3nc4ccccc4[nH]3)c2)cc1)Nc1ccsc1`, the outcome was inactive.
On the same count and under the same terms, the value for `CN(C)CCOC(=O)C1(O)CCC2CC1C2(C)C` (stereo not given) was “inactive”; that for `CCN(CC)CCNc1ccnc2[nH]c3ccc(I)cc3c12` was “inactive”; that for `C(=NNc1cc(-c2ccccc2)nc2ccccc12)c1cccnc1` was “inactive”.
On the same count and under the same terms, the value for `COc1ccc2nc(-c3cc(-c4ccc(NC(=O)CN5CCOCC5)cc4)cnc3N)[nH]c2c1` was “inactive”; that for `Cc1cccc(C(=O)N2CCN(Cc3cccc(NC(=O)c4cccs4)c3)CC2)c1` was “inactive”; that for `Cn1ncc2c3c(CCN4CCC(NCc5cc6c(cn5)OCC6)CC4)c(Cl)cnc3ccc21` was “inactive”.
The same measure, in the same setting: with `COc1ccc(CNc2ncc(-c3ccsc3)c(-c3nccs3)n2)cc1OC` the entry was “inactive”; with `CCCC(=O)Nc1ccc(OCCN(Cc2ccccc2OC(F)(F)F)c2ccc(C(F)(F)F)c(C#N)c2)cc1`, “inactive”; with `CC(=O)Nc1cccc(C(=O)Nc2cccc(-c3ccc(-c4nc5c(C)cccc5[nH]4)cc3)c2)c1`, “inactive”.
As for `Cc1cc(OCCCN2CCC(NS(=O)(=O)c3cc(Br)c(Cl)s3)CC2)c2ccccc2n1`, the outcome was inactive.
On the same count and under the same terms, the value for `Cc1ccccc1OCC(=O)Nc1ccc(-c2nc3cc4ccccc4cc3[nH]2)cc1` was “inactive”.
Same read-out and setting: the value for `CCc1c(C)nc(-n2nc(C)cc2NC(=O)C(CC)c2ccccc2)[nH]c1=O` (stereo not given) was “inactive”; that for `CC(C)Cn1c2ccccc2c2nc3nc(N)nc(N)c3nc21` was “inactive”.
On the same count and under the same terms, the value for `O=C(NC1CCN(Cc2ccc(Cl)cc2)CC1)c1cn(-c2ccccc2)nc1-c1cccnc1` was “inactive”.
